Source: the supplement of paper PMC9262897, “Low-cost anti-mycobacterial drug discovery using engineered E. coli” (Nature Communications, 2022)
Structures can show the parent of a compound that is named as a salt. ± gives the standard deviation of the averaged measurements.

What was measured:
Assay in all cases: growth (OD600 after 10 h); higher = more growth (less inhibition)
[1] = system: E. coli TESEC Alr+ wild-type control; conditions: compound 0.1 mM; raw OD600 reference: median of DMSO wells 0.241, cell-free background 0.041
Protocol: (§1)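 TESEC Mtb Alr E. coli, or the Alr+ wild-type control, in 384-well plates with Prestwick library compounds at 0.1 mM and 1% DMSO, across arabinose induction levels of 1E3 to 1E7 nM. Growth is read as OD600 after 10 h at 37 °C in triplicate biological replicates.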

[2] = system: E. coli TESEC Mtb Alr; conditions: compound 0.1 mM
Protocol: as §1

[3] = system: E. coli TESEC Mtb Asd; conditions: compound 0.1 mM
Protocol: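 TESEC E. coli strains in which the native enzyme is deleted and replaced by arabinose-inducible Mtb Asd, DapB, CysH or TrpD, each grown in its selective medium. Strains were screened against the Prestwick library at 0.1 mM and 1% DMSO in 384-well format at low and high arabinose induction. Growth is read as OD600 after 10 h in triplicate.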

[4] = system: E. coli TESEC Alr+ wild-type control; conditions: compound 0.1 mM; raw OD600 reference: median of DMSO wells 0.49, cell-free background 0.052
Protocol: (§2)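 TESEC Mtb Alr E. coli (ΔaraC ΔtolC ΔentC Δalr ΔdadX, arabinose-inducible Mtb Alr) or the Alr+ wild-type control strain, grown in defined M9-fructose medium without D-alanine in 96-well plates with Prestwick library compounds at 0.1 mM and 1% DMSO. Low Alr induction is 0.1 µM arabinose and high induction is 10 mM arabinose.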

[5] = system: E. coli TESEC Mtb Alr; conditions: compound 0.1 mM; remark: listed apart in the source
Protocol: as §2

[6] = arabinose 1000 nM, raw OD600 reference: median of DMSO wells 0.294, cell-free background 0.041
[7] = arabinose 10000 nM, raw OD600 reference: median of DMSO wells 0.264, cell-free background 0.041
[8] = arabinose 100000 nM, raw OD600 reference: median of DMSO wells 0.201, cell-free background 0.041
[9] = arabinose 1000000 nM, raw OD600 reference: median of DMSO wells 0.193, cell-free background 0.041
[10] = arabinose 10000000 nM, raw OD600 reference: median of DMSO wells 0.146, cell-free background 0.041
[11] = arabinose induction (level): High, raw OD600 reference: median of DMSO wells 0.331, cell-free background 0.041
[12] = arabinose induction (level): Low, raw OD600 reference: median of DMSO wells 0.417, cell-free background 0.041
[13] = arabinose 100 nM, raw OD600 reference: median of DMSO wells 0.413, cell-free background 0.052
[14] = arabinose 10000000 nM, raw OD600 reference: median of DMSO wells […], cell-free background 0.052

| SMILES | growth [1] | growth [2, 6] | growth [2, 7] | growth [2, 8] | growth [2, 9] | growth [2, 10] | growth [3, 11] | growth [3, 12] | growth [4] | growth [5, 13] | growth [5, 14] |
| --- | --- | --- | --- | --- | --- | --- | --- | --- | --- | --- | --- |
| COc1cc([C@@H]2c3cc4c(cc3[C@@H](O[C@@H]3O[C@@H]5CO[C@@H](C)O[C@H]5[C@H](O)[C@H]3O)[C@H]3COC(=O)[C@H]23)OCO4)cc(OC)c1O [Etoposide] | 0.0715 ± 0.0031 | 0.0527 ± 0.0019 | 0.04273 ± 0.00025 | 0.0604 ± 0.0031 | 0.0501 ± 0.00056 | 0.1106 ± 0.0011 | 0.112 ± 0.015 | 0.0831 ± 0.013 | 0.142 ± 0.0036 | 0.129 ± 0.02 | 0.0985 ± 0.018 |
| C[n+]1ccccc1/C=N/O [Pralidoxime chloride] | 0.253 ± 0.0089 | 0.318 ± 0.018 | 0.256 ± 0.013 | 0.202 ± 0.015 | 0.177 ± 0.0021 | 0.156 ± 0.007 | 0.476 ± 0.013 | 0.455 ± 0.046 | 0.605 ± 0.018 | 0.407 ± 0.018 | 0.323 ± 0.015 |
| COc1cccc2c1C(=O)c1c(O)c3c(c(O)c1C2=O)C[C@@](O)(C(=O)CO)C[C@@H]3O[C@H]1C[C@H](N)[C@@H](O)[C@H](C)O1 [Epirubicin hydrochloride] | 0.04433 ± 0.00032 | 0.0453 ± 0.0011 | 0.04623 ± 0.00032 | 0.0469 ± 0.0005 | 0.0457 ± 0.00068 | 0.0453 ± 0.0005 | 0.068 ± 0.0071 | 0.0576 ± 0.0035 | 0.0592 ± 0.0032 | 0.0587 ± 0.0013 | 0.0582 ± 0.00053 |
| CN(C)CC/C=C1\c2ccccc2CSc2ccccc21 [Dosulepin hydrochloride] | 0.168 ± 0.0019 | 0.208 ± 0.0074 | 0.309 ± 0.019 | 0.211 ± 0.0092 | 0.146 ± 0.0095 | 0.163 ± 0.0079 | 0.14 ± 0.0062 | 0.263 ± 0.0048 | 0.425 ± 0.028 | 0.413 ± 0.013 | 0.308 ± 0.0073 |
| CCOc1ccc(Cc2nccc3cc(OCC)c(OCC)cc23)cc1OCC [Ethaverine hydrochloride] | 0.0471 ± 0.00059 | 0.0509 ± 0.0018 | 0.0528 ± 0.018 | 0.0664 ± 0.025 | 0.0659 ± 0.033 | 0.0686 ± 0.015 | 0.228 ± 0.0076 | 0.1635 ± 0.0016 | 0.377 ± 0.051 | 0.403 ± 0.0076 | 0.0633 ± 0.0024 |
| CC1(C)O[C@@H]2C[C@H]3[C@@H]4C[C@H](F)C5=CC(=O)CC[C@]5(C)[C@H]4[C@@H](O)C[C@]3(C)[C@]2(C(=O)CO)O1 [Flurandrenolide] | 0.223 ± 0.0092 | 0.289 ± 0.015 | 0.2518 ± 0.0025 | 0.174 ± 0.022 | 0.161 ± 0.01 | 0.131 ± 0.0031 | 0.282 ± 0.038 | 0.448 ± 0.035 | 0.417 ± 0.041 | 0.406 ± 0.01 | 0.338 ± 0.011 |
| CN(C)CCOC(=O)COc1ccc(Cl)cc1 [Meclofenoxate hydrochloride] | 0.235 ± 0.0029 | 0.3 ± 0.018 | 0.267 ± 0.0092 | 0.199 ± 0.013 | 0.184 ± 0.0027 | 0.138 ± 0.0014 | 0.355 ± 0.032 | 0.426 ± 0.029 | 0.511 ± 0.083 | 0.4 ± 0.013 | 0.313 ± 0.014 |
| CCOc1ccccc1OCC1CNCCO1 (stereo not drawn) [Viloxazine hydrochloride] | 0.236 ± 0.0043 | 0.294 ± 0.023 | 0.273 ± 0.0049 | 0.193 ± 0.011 | 0.196 ± 0.01 | 0.135 ± 0.0069 | 0.251 ± 0.022 | 0.386 ± 0.012 | 0.539 ± 0.074 | 0.406 ± 0.011 | 0.366 ± 0.0079 |
| CCN1CCCC1CNC(=O)c1cc(S(=O)(=O)CC)c(N)cc1OC (stereo not drawn) [Amisulpride] | 0.235 ± 0.0063 | 0.3 ± 0.011 | 0.253 ± 0.005 | 0.251 ± 0.025 | 0.169 ± 0.003 | 0.16 ± 0.0017 | 0.332 ± 0.093 | 0.377 ± 0.067 | 0.578 ± 0.046 | 0.408 ± 0.011 | 0.3237 ± 0.0029 |
| CCCCC(CC)CNC(=N)NC(=N)NCCCCCCNC(=N)NC(=N)NCC(CC)CCCC (stereo not drawn) [Alexidine dihydrochloride] | 0.0519 ± 0.0017 | 0.0821 ± 0.0028 | 0.0849 ± 0.0013 | 0.0842 ± 0.0022 | 0.0553 ± 0.0016 | 0.0814 ± 0.004 | 0.0536 ± 0.00095 | 0.0584 ± 0.0047 | 0.0485 ± 0.0022 | 0.0695 ± 0.012 | 0.0779 ± 0.013 |
| N=C(N)NC(=O)Cc1c(Cl)cccc1Cl [Guanfacine hydrochloride] | 0.241 ± 0.0058 | 0.287 ± 0.0063 | 0.26 ± 0.0052 | 0.236 ± 0.018 | 0.143 ± 0.0065 | 0.165 ± 0.0022 | 0.43 ± 0.13 | 0.444 ± 0.018 | 0.485 ± 0.018 | 0.406 ± 0.0086 | 0.329 ± 0.018 |
| CCn1cc(C(=O)O)c(=O)c2cc(F)c(N3CCNC(C)C3)c(F)c21 (stereo not drawn) [Lomefloxacin hydrochloride] | 0.04153 ± 0.0004 | 0.0411 ± 0.00064 | 0.03993 ± 0.00021 | 0.0417 ± 0.00042 | 0.03983 ± 0.00025 | 0.04157 ± 0.00015 | 0.04757 ± 0.00021 | 0.0494 ± 0.0013 | 0.0513 ± 0.0014 | 0.0534 ± 0.0016 | 0.0512 ± 0.0011 |
| COc1cc(OC)c(C(=O)CCCN2CCCC2)c(OC)c1 [Buflomedil hydrochloride] | 0.238 ± 0.0082 | 0.296 ± 0.0094 | 0.269 ± 0.0091 | 0.201 ± 0.04 | 0.189 ± 0.0075 | 0.146 ± 0.0076 | 0.274 ± 0.033 | 0.335 ± 0.064 | 0.642 ± 0.053 | 0.407 ± 0.0067 | 0.345 ± 0.0037 |
